SW480 rereplic: inducers of DNA re-replication in SW480 colon cancer cells; Potency, µM (highest dose often 46.1 µM), inactives show top-dose re-replication activation, hits mostly activators; actives 1.8% (n = 340,000); AID 624297; SW480 DNA re-replication, Hoechst DNA content imaging, 48 h; note: potency is the fitted concentration of half-maximal effect; % of control where 0% means no effect; nearly all actives have a fitted effect of over 55% in size
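First, 250 cells per well were seeded. Next, compound or vehicle (23 nL) was pinned in, plates sat 48 hr at 37 C. Finally Hoechst was added for 40 min before fluorescence scanning.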
VP16 counter: Gal4-VP16 reporter inhibition counter-screen; Potency, µM (titrated, usually from 53.6 µM), for inactives: at the top dose activity, negative = inhibition, actives largely listed as inhibitors; actives 3.5% (n = 310,000); AID 2546; Drosophila S2 Gal4-VP16 UAS-luciferase, luminescence, 20 h;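 note: Gal4-VP16 expression switched on by copper sulfate through the metallothionein promoter; potency is the fitted concentration of half-maximal effect; % is set by controls: 0 for no effect and ±100 for the full control effect; nearly all actives have a fitted effect of over 50% in size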
IL-1B inflam inh: inhibitors of inflammasome signaling (IL-1 beta secretion) | actives 4.7% (n = 360,000) | activity change, % at 57.5 µM | THP-1 LPS/ATP IL-1B secretion, AlphaLISA, 16 h; hits give low values; in the data active = activity change below about -50%; inconclusive = mostly about -30% to -49%; note: % is set by controls: 0 for no effect and ±100 for the full control effect
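THP-1 cells pretreated 1 hr with compounds (up to 57.5 uM final), then stimulated with LPS (250 ng/mL final) plus ATP (1.25 mM final); secreted IL-1B measured by AlphaLISA after 16 hr, decreased signal indicating inhibition.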
RORg inh: blocks mouse ROR gamma transcriptional activity; P51450; Drosophila S2 Gal4-RORgamma UAS-luciferase reporter, 20 h; Potency, µM (top dose mostly 53.6 µM), for inactives: at the top dose activity change, negative = inhibition, usual class: inhibitors; actives 5.4% (n = 310,000); AID 2551; note: potency is the fitted concentration of half-maximal effect; % is set by controls: 0 for no effect and ±100 for the full control effect; nearly all actives have a fitted effect of over 60% in size
Target sequence (P51450 whole entry, looked up, the tested form may be a part): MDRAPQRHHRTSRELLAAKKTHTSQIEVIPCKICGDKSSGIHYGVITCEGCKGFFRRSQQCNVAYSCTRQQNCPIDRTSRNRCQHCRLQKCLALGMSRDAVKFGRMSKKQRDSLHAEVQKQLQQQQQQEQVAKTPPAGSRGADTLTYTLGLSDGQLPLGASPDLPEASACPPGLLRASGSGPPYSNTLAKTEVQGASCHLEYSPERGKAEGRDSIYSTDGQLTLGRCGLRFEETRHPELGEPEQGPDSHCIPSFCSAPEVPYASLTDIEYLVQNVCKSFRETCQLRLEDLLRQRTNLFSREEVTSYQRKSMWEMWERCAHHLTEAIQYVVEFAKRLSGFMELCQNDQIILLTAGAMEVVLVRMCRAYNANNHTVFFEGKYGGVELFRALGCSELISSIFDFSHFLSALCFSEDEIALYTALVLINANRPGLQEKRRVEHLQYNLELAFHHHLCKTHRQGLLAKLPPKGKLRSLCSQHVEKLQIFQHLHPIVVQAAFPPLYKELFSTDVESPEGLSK
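Luciferase reporter read in Schneider cells carrying Gal4-RORγ (mouse) and UAS-Photinus luciferase; cells given compound 1 h before 700 uM copper sulfate induction, then incubated 20 h at ambient temperature.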
MCF10A rereplic: induces DNA re-replication in MCF 10a normal breast cells; MCF 10A DNA re-replication, Hoechst nuclear intensity, 48 h; Potency, µM (titrated, usually from 46.1 µM), inactives show at the highest dose activity, positive = re-replication, actives largely listed as activators; actives 2.9% (n = 350,000); AID 624296; note: potency is the fitted concentration of half-maximal effect; % of control where 0% means no effect; nearly all actives have a fitted effect of over 50% in size
An asterisk follows results filed as active; i = inactive; ? = inconclusive; / = not tested or not shown; [ ] = remark or other dose. Only some compounds are listed: those with a hit (about 11% of all), similar ones and a draw of the others. Unless noted, calls come from the whole dose curve; as a rule, active = well fitted curve in the direction sought with a large enough effect; inconclusive = small, poorly fitted or top-dose-only effect, or another doubt; inactive = no such curve, though single readings can be large; an effect the other way counts as inactive or inconclusive.

SMILES | SW480 rereplic | VP16 counter | IL-1B inflam inh | RORg inh | MCF10A rereplic
O=C(NN=Cc1cccc(O)c1O)c1ccccc1 | / | / | 134.5 | / | /
COc1ccc(/C=N/Nc2ncnc3sc(C)c(C)c23)cc1 | -0.7% | 4.47µM* | -16.4 | ? | ?
CNC(CC(=O)c1ccc([N+](=O)[O-])cc1)C(Cl)(Cl)Cl (configuration not stated) | / | 12.6µM* | -67.4* | ? | ?
Clc1ccc(-c2csc(NNC3=NCCCCC3)n2)cc1 | -6.9% | ? | -77.2* | 5.62µM* | -1.0%
CCN(CC)CCCn1c2c(c(SCC(=O)Nc3ccc4c(c3)OCCO4)nc1=O)CCC2 | -0.4% | / | ? | / | -1.1%
NC(=O)c1cc2cc(Br)ccc2oc1=NCc1ccccc1 | 21.8% | 10.6% | -64.6* | -18.7% | 11.0%
CC(C)N(C(=O)NC(=O)Nc1ccccn1)S(C)(=O)=O | -15.6% | 0.2% | 17.5 | -2.7%[10 µM] | -8.9%
CCOc1cc(/C=C2\CN(CC)C/C(=C\c3ccc(O)c(OCC)c3)C2=O)ccc1O | ? | ? | -103.8* | ? | ?
COc1ccc(-c2ccc(CCC(=O)O)n2CC(C)C)cc1 | 9.2µM* | -2.0% | 38.4 | 18.7% | ?
COc1ccc(CCCc2n[nH]c(=S)n2C)cc1C | -4.4% | -3.1%[10 µM] | -2.6 | 5.01µM* | -0.5%
NC(N)=NCCCC(NC(=O)C(N)Cc1ccc(O)cc1)C(=O)O (configuration not stated) | / | -8.5% | / | -3.6% | /
O=S(=O)(Nc1cccc(-c2cn3c(n2)SCC3)c1)c1ccccc1 | -3.3% | -0.4% | -7.9 | 2.5% | 11.0%
O=C(OCN1C(=O)c2ccccc2C1=O)c1ccc(Cl)nc1 | 2.0% | 2.5% | 9.5 | -8.0% | 0.6%
Cc1ccc(-c2c[nH]c(=S)n2-c2ccccc2)cc1 | i[1.84 µM] | 5.01µM* | 2.9 | 1.26µM* | -5.0%
O=C(CCl)Nc1cc(S(=O)(=O)N2CCCCCC2)ccc1Cl | ? | ? | -101.4* | -12.3%[10 µM] | ?
Cc1ccc(S(=O)(=O)c2cc3ccc(O)cc3oc2=O)cc1C | 2.31µM* | -2.4% | 32.6 | 6.4% | 2.31µM*
O=c1c(O)c(-c2cc(O)c(O)c(O)c2)oc2cc(O)ccc12 | / | -16.0% | / | -29.2% | /
FC(F)(F)c1nnc(-c2ccccc2)nc1Sc1ccccc1 | ? | ? | -121.2* | ? | 5.17µM*
N#Cc1cc(C(=O)c2cc(F)ccc2O)cn(-c2nccs2)c1=O | 3.6% | -14.1% | 22.9 | 33.3% | ?
COc1ccc(C(=O)NC2CCCc3c2cnn3-c2ccccc2F)o1 (configuration not stated) | -6.8% | -24.7% | 10.1 | ? | ?
CNc1ncnc2ccc(-c3ccccc3C#N)cc12 | / | 5.9% | / | -1.5% | /
COc1ccc(OC)c(N2C(=O)c3ccccc3C2c2nnnn2-c2ccc3c(c2)OCCO3)c1 (configuration not stated) | / | / | 6.7 | / | /
COc1ccc(/C=C2/N=C(SCC(=O)Nc3cc(C)on3)N(c3ccccc3)C2=O)cc1 | 1.9% | ? | 28.1 | -17.6% | 20.6µM*
CCc1cc2c(C)cc(=O)oc2cc1OC(=O)C1CCCN1C(=O)OC(C)(C)C (configuration not stated) | 18.4µM* | -23.8% | 28.7 | 19.0% | 10.9%
CC(C)(C)OC(=O)CNC(=O)c1[nH]cnc1C(=O)N[C@@H](Cc1ccccc1)C(=O)OC(C)(C)C | 3.0% | 12.6µM* | 0.0 | ? | -10.5%
SMILES | SW480 rereplic | VP16 counter | IL-1B inflam inh | RORg inh | MCF10A rereplic
Cc1ccc(CNC(=O)CSc2nc3c(sc4ccccc43)c(=O)n2CCCN2CCCC2)cc1 | 16.7% | -3.6%[10 µM] | -90.2* | -19.2% | ?
CC(C)c1ccccc1NC(=O)Nc1nc(C(N)Cc2ccc(C(F)(F)F)cc2)cs1 (configuration not stated) | / | / | -18.3 | / | /
Cc1ccc(S(=O)(=O)NN2C(=O)c3ccccc3NC2c2ccccc2O)cc1 (configuration not stated) | -10.7% | -12.8% | -10.1 | -17.9% | -0.4%
Cn1c(-c2cccc3ccccc23)n[nH]c1=S | -8.2% | ? | 9.1 | 10µM* | -2.7%
C=CCn1c(OCc2ccccc2)n[nH]c1=S | 5.3% | 17.8µM* | 22.2 | 3.98µM* | 1.6%
CC(=O)Oc1ccc(N(C(C)=O)S(=O)(=O)c2ccccc2)c2ccccc12 | / | / | 121.9 | / | /
CC(C)(C)NC(=O)CSc1nc(Cc2ccccc2)nc2ccccc12 | 2.4% | 2.2% | ? | 13.8% | 0.651µM*
Cc1cc(O)c(C(C)C)cc1N=Cc1cc([N+](=O)[O-])ccc1O | 9.9% | ? | 2.3 | 10µM* | ?
COc1ccccc1NC(=O)C(C)OC(=O)C(C)SCC(=O)Nc1ccc(C)cc1 (configuration not stated) | -0.4% | / | 17.2 | / | -0.4%
Cc1cccc(C)c1NC(=S)N(Cc1ccccc1)Cc1cccs1 | 0.4% | -14.4%[10 µM] | ? | 7.08µM* | 10.7%
CSC(=NS(=O)(=O)c1ccc(N)cc1)NS(=O)(=O)c1cccs1 | -6.9% | / | 2.5 | / | -15.2%
Nc1c(Cl)ncnc1N1CCN(c2ncnc(Cl)c2N)CC1 | 0.231µM* | -9.7% | -13.4 | -2.9% | 0.2%
CSc1ccc(CNc2ccc(Cl)cc2)cc1 | 0.8% | 22.1% | -73.3* | 36.1% | -4.6%
CCC[C@@H]1NC(=O)[C@@H](NC(C)=O)CSSC[C@@H](C(N)=O)NC(=O)CNC(=O)[C@H](Cc2c[nH]c3ccccc23)NC(=O)[C@H](CCCN=C(N)N)NC(=O)[C@H](Cc2ccc3ccccc3c2)NC(=O)[C@H](Cc2cnc[nH]2)NC(=O)[C@H](CCCN=C(N)N)NC1=O | / | 4.1% | / | 19.1% | /
CN(C(=O)c1cccc(NC(=O)c2ccccc2)c1)C1CCCCC1 | -1.7% | -14.6% | -2.4 | 22.6% | 1.0%
CCCOc1ccc(CCc2n[nH]c(=S)n2-c2ccccc2)cc1 | -8.2% | -17.9%[10 µM] | 0.6 | 2.82µM* | 1.3%
CCN(CC)CCCNC(=O)C1CCC(CNS(=O)(=O)c2c(C)cc(C)cc2C)CC1 (configuration not stated) | -6.6% | 2.3% | -1.3 | 13.8% | 20.6µM*
COCCNC(=O)CSC1=N/C(=C/c2ccc(Cl)c(Cl)c2)C(=O)N1c1ccccc1F | ? | ? | -99.2* | 12.1% | 9.2µM*
CCOc1ccc(C(=O)Nc2nnc(SCC(=O)NCC3CCCO3)s2)cc1 (configuration not stated) | -9.2% | 3.55µM* | 19.5 | ? | -3.5%
COCCN(CC(=O)Nc1cccc(C)c1C)C(=O)CN1C(=O)NC2(CCCCC2)C1=O | 2.0% | / | -2.3 | / | 16.0%
CC(C)(C)C(=O)NCc1ccc(C(=O)CSc2nnc3n2CCCCC3)s1 | / | / | 13.4 | / | /
CC(C)[C@@H](CC(=O)N[C@@H]1CCCC[C@H]1C(=O)N[C@H](CC(=O)N[C@@H](CCC(=O)O)CC(=O)O)Cc1c[nH]c2ccccc12)NC(=O)C[C@H](Cc1c[nH]c2ccccc12)NC(=O)[C@@H]1CNCC[C@H]1N | / | -6.2% | / | -33.6% | /
CSc1ccccc1OCc1cc(C(=O)N2CCc3c(Cl)cccc3C2)no1 | -17.9% | ? | ? | 12.6µM* | 8.8%
Cc1cc(N2C(=O)C=CC2=O)c([N+](=O)[O-])cc1C | 16.4µM* | 4.47µM* | -3.4 | 7.08µM* | 18.4µM*
CCOc1cc(NC(=S)NCC2CCCO2)c(OCC)cc1NC(=O)c1ccccc1 (configuration not stated) | -17.2% | 11.2µM* | -21.0 | 6.31µM* | 4.2%
CCSc1nnc(NC(=O)CCNS(=O)(=O)c2ccccc2F)s1 | -42.4% | -19.9% | 57.8 | 3.3% | -2.2%
O=C(Nc1ccc2c(c1)OCO2)c1cc(C2CCCCN2C(=O)c2ccc3c(c2)CCO3)on1 (configuration not stated) | / | / | -12.6 | / | /
